From PubChem BioAssay (NCATS)
Where “and” joins values, the source holds several entries; their conditions need not be identical. Identical values can stand only once. Records with an inconclusive call do not appear. Calls of active or inactive are those of the source. Unless noted, calls follow the shape of the dose curve; as a rule, active = well fitted curve in the direction sought with a large enough effect; inconclusive = small, poorly fitted or top-dose-only effect, or another doubt; inactive = no such curve, though single readings can be large; an effect the other way counts as inactive or inconclusive.

Key:
[1] = target: Thyroid hormone receptor beta (Homo sapiens) (UniProt P10828); test: qHTS assay for small molecule agonists of thyroid hormone receptor beta signaling (AID 588545; calls by dose curve)
Chain of Thyroid hormone receptor beta (Homo sapiens) (P10828 whole entry, looked up): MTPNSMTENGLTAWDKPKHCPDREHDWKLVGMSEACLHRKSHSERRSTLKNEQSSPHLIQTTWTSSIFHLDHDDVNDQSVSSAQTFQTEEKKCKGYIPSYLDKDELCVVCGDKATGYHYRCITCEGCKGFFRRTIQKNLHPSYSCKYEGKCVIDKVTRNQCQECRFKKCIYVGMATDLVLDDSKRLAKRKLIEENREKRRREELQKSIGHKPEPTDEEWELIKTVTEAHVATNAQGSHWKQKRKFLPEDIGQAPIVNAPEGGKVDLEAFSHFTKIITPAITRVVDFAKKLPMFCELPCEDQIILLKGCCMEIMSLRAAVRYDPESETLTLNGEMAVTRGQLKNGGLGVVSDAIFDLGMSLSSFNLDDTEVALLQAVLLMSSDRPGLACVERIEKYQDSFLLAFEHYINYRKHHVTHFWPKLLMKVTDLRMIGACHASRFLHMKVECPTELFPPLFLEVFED
How it was run: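 Agonist-mode beta-lactamase reporter assay, HEK 293 cells, 2% charcoal/dextran FBS; cells plated 4 hrs, compound 18 hrs at 37 C, CCF4 2 hrs RT. Normalized to 10 nM T3 (100%) and DMSO (0%); Hill fit gives EC50, efficacy.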

[2] = target: Thyroid hormone receptor beta (Homo sapiens) (UniProt P10828); test: qHTS assay for small molecule antagonists of thyroid hormone receptor beta signaling (AID 588547; active = well fitted inhibition curve with a large enough effect in the signal ratio, with a control signal flat, not every such curve was filed as active; the % refers to the signal ratio;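 also: cells stimulated with 0.4 nM T3 agonist during compound exposure; series mostly up to about 77 µM; % is scaled to controls: 0 for no effect and ±100 for the full control effect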); details: TR-UAS-bla HEK293, beta-lactamase ratio, antagonist mode, 18 h
How it was run: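 Inhibition of T3-driven (0.4nM final) beta-lactamase reporter activity was measured over 0.59 nM to 92 uM compound after 18 h at 37 C. The cells were GripTite HEK293 TR-UAS-bla in charcoal/dextran-stripped serum, with CCF4 ratio read-out and IC50 from Hill fits.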

[3] = qHTS assay for small molecule agonists of the antioxidant response element (ARE) signaling pathway (AID 651741; active = well fitted activation curve with a large enough effect in the signal ratio; the % refers to the signal ratio; also: potency is read from the fitted curve at half-maximal effect; as to activation: % of control where 0% means no effect)
How it was run: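 Quantitative HTS in HepG2 cells stably expressing an ARE-beta-lactamase reporter; 16 h compound exposure at 37 C, followed by 2 h room-temperature incubation with LiveBLAzer B/G FRET substrate and fluorescence measurement.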

[4] = qHTS assay for small molecule activators of the p53 signaling pathway (AID 651743; active = well fitted activation curve with a large enough effect in the signal ratio, not every such curve was filed as active; the % refers to the signal ratio; also: series mostly up to about 92 µM; % of control where 0% means no effect); details: HCT-116 p53RE-bla, beta-lactamase FRET ratio, 16 h; stronger effect = higher value
How it was run: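 Read-out is fluorescence intensity from the LiveBLAzer B/G FRET substrate, added for 2 hours at room temperature after HCT-116 p53RE-bla cells had been incubated with compounds for 16 hours at 37 C.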

[5] = qHTS assay for small molecule activators of the nuclear factor-kappa B (NF-kB) signaling pathway (AID 651749; active = well fitted activation curve with a large enough effect in the signal ratio; the % refers to the signal ratio; also: series mostly up to about 77 µM; % of control where 0% means no effect); details: NF-kB-bla ME-180 cells, beta-lactamase FRET ratio, 16 h; stronger effect = higher value
How it was run: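 Readout: beta-lactamase reporter driven by an NF-kB response element, detected fluorescently as loss of FRET. Cells were the ME-180 line, treated 16 hr at 37C with pin-transferred compound.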

[6] = qHTS assay for small molecule disruptors of the mitochondrial membrane potential - 1 hr assay (AID 651754; calls by dose curve; also: % is scaled to controls: 0 for no effect and ±100 for the full control effect; nearly all actives have a fitted effect of over 35% in size)
How it was run: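 HepG2, 2,000 cells/well, overnight attachment; cpd or DMSO 1 hr, 37C/5% CO2; Mito-MPS dye 30 min, 37C; fluorescence monomer (490/535) and aggregate (540/590).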

[7] = target: Tumor necrosis factor (Homo sapiens) (UniProt P01375); test: qHTS assay to identify small molecules that stimulate Tumor Necrosis Factor-alpha (TNF-alpha) secretion (AID 651757; active = well fitted curve in the direction sought with a large enough effect in the signal ratio; the % refers to the signal ratio; also: 0% is about no effect)
Chain of Tumor necrosis factor (Homo sapiens) (P01375 whole entry, looked up): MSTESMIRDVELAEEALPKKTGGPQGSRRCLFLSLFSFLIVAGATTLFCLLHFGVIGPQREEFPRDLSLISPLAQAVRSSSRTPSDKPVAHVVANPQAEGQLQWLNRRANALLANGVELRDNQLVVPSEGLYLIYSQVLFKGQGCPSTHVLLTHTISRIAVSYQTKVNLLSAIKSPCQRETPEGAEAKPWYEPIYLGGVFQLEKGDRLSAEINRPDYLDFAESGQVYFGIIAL
How it was run: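 Read-out is HTRF, a TR-FRET sandwich of cryptate- and XL665-labeled anti-TNF-alpha antibodies detecting cytokine secreted by THP-1 cells. Cells had been incubated with test compounds at 37 C for 17 hrs beforehand.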

[8] = qHTS assay to identify small molecules that stimulate interleukin-8 (IL-8) secretion (AID 651758; active = well fitted activation curve with a large enough effect in the signal ratio; the % refers to the signal ratio; also: potency is read from the fitted curve at half-maximal effect; as to activation: 0% is about no effect)
How it was run: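 Secreted IL-8 measured by TR-FRET sandwich (cryptate and XL665 antibodies) from THP-1 cells exposed to compound overnight (16 hrs, 37 C).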

[9] = qHTS assay for environmental chemicals that activate the Aryl hydrocarbon Receptor (AhR) signaling pathway (AID 651777); details: 1A2-DRE human hepatoma cells, luciferase, 24 h; activation: stronger effect = higher value; also: nearly all actives have a fitted effect of over 15% in size; also: potency is read from the fitted curve at half-maximal effect; as to activation: % of control where 0% means no effect
How it was run: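 1A2-DRE human hepatoma reporter line; 1,200 cells/well; cmpd or DMSO 24 h, 37 C/5% CO2; One-Glo 30 min RT; luciferase lum.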

[10] = target: Peroxisome proliferator-activated receptor alpha (Homo sapiens) (UniProt Q07869); test: qHTS assay for small molecule agonists of the peroxisome proliferator-activated receptor alpha (PPARalpha) signaling pathway (AID 651778); details: PathHunter PPARalpha complementation, chemiluminescence, 6 h; stronger effect = higher value; also: % of control where 0% means no effect
Chain of Peroxisome proliferator-activated receptor alpha (Homo sapiens) (Q07869 whole entry, looked up): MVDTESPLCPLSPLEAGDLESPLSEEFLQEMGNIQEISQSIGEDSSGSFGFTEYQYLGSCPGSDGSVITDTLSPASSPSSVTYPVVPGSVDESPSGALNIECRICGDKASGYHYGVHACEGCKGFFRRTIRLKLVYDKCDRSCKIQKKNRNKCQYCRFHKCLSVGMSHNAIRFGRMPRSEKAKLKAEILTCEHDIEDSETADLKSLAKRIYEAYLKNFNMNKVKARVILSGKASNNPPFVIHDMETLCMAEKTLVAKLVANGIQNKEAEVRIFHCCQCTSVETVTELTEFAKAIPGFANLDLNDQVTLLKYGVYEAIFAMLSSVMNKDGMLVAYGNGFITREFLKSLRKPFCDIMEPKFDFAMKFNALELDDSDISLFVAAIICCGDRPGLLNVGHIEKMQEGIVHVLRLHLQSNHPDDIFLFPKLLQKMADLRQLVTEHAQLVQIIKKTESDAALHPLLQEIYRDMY
How it was run: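 Chemiluminescence from complemented enzyme reported PPARalpha activation in cells after 6 hr of compound treatment at 37 C. The detection reagent was incubated for 60 min at room temperature, and compounds were scored as agonists.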

[11] = qHTS assay for small molecule antagonists of the retinoid-related orphan receptor gamma (ROR-gamma) signaling pathway - cell viability counter screen (AID 720652; active = well fitted curve in the direction sought with a large enough effect in the repeat runs; an effect the other way counts as inactive or inconclusive;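 also: compound exposure lasted 16 hr before ATP read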; also: potency is read from the fitted curve at half-maximal effect)
How it was run: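 Luminescence from CellTiter-Glo after 30 min at room temperature reported cellular ATP as the cytotoxicity measure. Cells were the CHO reporter line with doxycycline-induced ROR-gamma expression, exposed to compound for 16 hr at 37 C.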

[12] = qHTS assay for small molecule agonists of retinoid X receptor alpha signaling (AID 588544; calls by dose curve;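 as to activation: 0% = DMSO basal wells and 100% = reference agonist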); details: HEK293T RXRa-UAS-bla, beta-lactamase reporter, 18 h; 530 nm emission
[13] = target: Retinoic acid receptor RXR-alpha (Homo sapiens) (UniProt P19793); test: as above
Chain of Retinoic acid receptor RXR-alpha (Homo sapiens) (P19793 whole entry, looked up): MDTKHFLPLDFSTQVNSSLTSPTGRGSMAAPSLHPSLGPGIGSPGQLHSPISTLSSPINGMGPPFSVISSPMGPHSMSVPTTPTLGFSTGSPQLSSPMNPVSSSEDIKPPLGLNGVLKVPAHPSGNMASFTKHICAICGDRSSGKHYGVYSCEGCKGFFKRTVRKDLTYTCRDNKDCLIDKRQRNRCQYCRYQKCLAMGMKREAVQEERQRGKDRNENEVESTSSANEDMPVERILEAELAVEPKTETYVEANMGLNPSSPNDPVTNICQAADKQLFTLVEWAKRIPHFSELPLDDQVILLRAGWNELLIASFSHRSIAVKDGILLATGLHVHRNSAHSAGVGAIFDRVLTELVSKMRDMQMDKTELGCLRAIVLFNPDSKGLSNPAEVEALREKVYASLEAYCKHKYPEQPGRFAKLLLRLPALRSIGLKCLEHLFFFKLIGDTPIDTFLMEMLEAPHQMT

[14] = qHTS assay for small molecule antagonists of retinoid X receptor alpha signaling (AID 588546; active = well fitted inhibition curve with a large enough effect in the signal ratio, with a control signal flat, not every such curve was filed as active; the % refers to the signal ratio;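 also: cells stimulated with 9-cis-retinoic acid as agonist; % is scaled to controls: 0 for no effect and ±100 for the full control effect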); details: HEK293T RXRa-UAS-bla, beta-lactamase ratio, antagonist mode; measured here: W530 green channel, cytotoxicity proxy
How it was run: (§1)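 Beta-lactamase reporter inhibition, read as CCF4 fluorescence ratio (ex 405, em 460/530 nm) after 2 h at RT. HEK293T UAS-bla cells, 2500/well, were stimulated with 9-cis-RA at 500 or 100 nM final alongside test compound for 18 h at 37 C.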

[15] = target: Retinoic acid receptor RXR-alpha (Homo sapiens) (UniProt P19793); test: as above; details: HEK293T RXRa-UAS-bla, beta-lactamase ratio, antagonist mode
How it was run: as §1

[16] = target: Voltage-gated inwardly rectifying potassium channel KCNH2 (Homo sapiens) (UniProt Q12809); test: qHTS Assay for Small Molecule Inhibitors of the Human hERG Channel Activity (AID 588834);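 also: top concentration of the series differs between compounds; % is scaled to controls: 0 for no effect and ±100 for the full control effect; lower thallium flux fluorescence means stronger hERG block; nearly all actives have a fitted effect of over 50% in size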
Chain of Voltage-gated inwardly rectifying potassium channel KCNH2 (Homo sapiens) (Q12809 whole entry, looked up): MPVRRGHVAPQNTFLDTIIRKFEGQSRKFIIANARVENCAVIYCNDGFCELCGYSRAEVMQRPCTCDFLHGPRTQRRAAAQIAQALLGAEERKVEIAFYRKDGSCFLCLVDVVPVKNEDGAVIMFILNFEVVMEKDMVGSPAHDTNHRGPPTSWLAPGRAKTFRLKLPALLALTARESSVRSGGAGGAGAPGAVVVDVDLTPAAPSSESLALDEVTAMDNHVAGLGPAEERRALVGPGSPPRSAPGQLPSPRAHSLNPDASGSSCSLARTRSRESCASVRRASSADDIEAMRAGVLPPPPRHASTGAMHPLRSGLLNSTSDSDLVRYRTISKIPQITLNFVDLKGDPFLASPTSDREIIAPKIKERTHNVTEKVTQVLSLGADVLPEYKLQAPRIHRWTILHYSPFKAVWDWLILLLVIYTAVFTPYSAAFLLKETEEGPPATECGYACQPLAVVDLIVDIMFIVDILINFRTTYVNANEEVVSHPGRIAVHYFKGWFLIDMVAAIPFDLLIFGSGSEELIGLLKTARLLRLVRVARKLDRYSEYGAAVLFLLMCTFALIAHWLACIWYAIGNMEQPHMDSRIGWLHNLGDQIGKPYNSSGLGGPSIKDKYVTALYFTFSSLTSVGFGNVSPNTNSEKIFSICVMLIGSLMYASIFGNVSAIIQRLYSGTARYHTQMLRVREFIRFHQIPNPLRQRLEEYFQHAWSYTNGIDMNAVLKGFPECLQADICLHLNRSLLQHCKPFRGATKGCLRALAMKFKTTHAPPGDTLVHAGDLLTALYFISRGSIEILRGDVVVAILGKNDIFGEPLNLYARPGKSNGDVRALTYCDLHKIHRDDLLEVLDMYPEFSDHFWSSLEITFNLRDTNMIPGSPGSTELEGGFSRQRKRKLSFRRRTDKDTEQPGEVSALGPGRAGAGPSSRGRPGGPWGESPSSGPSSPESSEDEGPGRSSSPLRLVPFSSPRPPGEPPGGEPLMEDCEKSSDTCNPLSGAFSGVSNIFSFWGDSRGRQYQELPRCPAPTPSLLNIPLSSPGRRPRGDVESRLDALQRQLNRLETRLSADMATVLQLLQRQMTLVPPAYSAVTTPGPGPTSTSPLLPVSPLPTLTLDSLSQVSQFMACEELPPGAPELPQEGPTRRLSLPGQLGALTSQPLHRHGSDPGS
How it was run: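 hERG-BacMam U2OS, 2000 cells/well; 0.7X FluxOR loading 1 hr RT dark; cpd ~10 min 37 °C; stim buffer; FDSS fluorescence 2 min @ 1 s; AC50 Hill fit.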

[17] = qHTS assay for small molecule disruptors of the mitochondrial membrane potential - 5 hr assay (AID 651755; calls by dose curve; also: % is scaled to controls: 0 for no effect and ±100 for the full control effect; nearly all actives have a fitted effect of over 40% in size)
How it was run: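 HepG2, 2,000 cells/well, overnight attach; cpd or DMSO 5 hr, 37C/5% CO2; Mito-MPS 30 min 37C; fluor 490/535 + 540/590 nm.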

[18] = target: Nuclear receptor ROR-gamma (Homo sapiens) (UniProt P51449); test: qHTS assay for small molecule antagonists of the retinoid-related orphan receptor gamma (ROR-gamma) signaling pathway (AID 651802);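 also: luciferase reporter luminescence driven by ROR response element; series mostly up to about 92 µM; % is scaled to controls: 0 for no effect and ±100 for the full control effect; nearly all actives have a fitted effect of over 60% in size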
Chain of Nuclear receptor ROR-gamma (Homo sapiens) (P51449 whole entry, looked up): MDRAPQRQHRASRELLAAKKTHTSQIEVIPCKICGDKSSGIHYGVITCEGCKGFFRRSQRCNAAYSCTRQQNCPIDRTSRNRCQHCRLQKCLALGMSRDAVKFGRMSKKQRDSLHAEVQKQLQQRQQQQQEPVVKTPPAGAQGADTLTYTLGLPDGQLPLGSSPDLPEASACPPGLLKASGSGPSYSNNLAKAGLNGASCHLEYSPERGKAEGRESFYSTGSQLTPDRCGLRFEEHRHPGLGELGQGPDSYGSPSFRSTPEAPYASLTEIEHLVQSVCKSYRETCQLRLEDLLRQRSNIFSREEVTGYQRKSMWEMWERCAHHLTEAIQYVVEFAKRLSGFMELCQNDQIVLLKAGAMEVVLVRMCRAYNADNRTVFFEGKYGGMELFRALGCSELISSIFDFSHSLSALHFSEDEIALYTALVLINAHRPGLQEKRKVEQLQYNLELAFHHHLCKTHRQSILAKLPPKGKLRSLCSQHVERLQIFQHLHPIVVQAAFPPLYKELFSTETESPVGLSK
How it was run: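 CHO, TET-inducible ROR + RORE-LUC reporter, 1536-well qHTS. Compound pinned, doxycycline added, 16hr 37C/5% CO2. ONE-Glo, 30 min RT, luminescence; signal drop scored as antagonism.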

[19] = qHTS assay for small molecule agonists of the antioxidant response element (ARE) signaling pathway measured by Nrf2-dependant transcriptional activity (AID 720636; active = well fitted curve in the direction sought with a large enough effect in the repeat runs; an effect the other way counts as inactive or inconclusive;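 also: HepG2 cells with an ARE-driven luciferase reporter; % of control where 0% means no effect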)
How it was run: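 Cells: ARE-luc HepG2 with Nrf2-responsive luciferase. Medium contained 1% dialyzed FBS. Compound exposure lasted 16 hr at 37 C and 5% CO2, followed by ONE-Glo luciferase detection.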

[20] = qHTS assay for small molecule agonists of the antioxidant response element (ARE) signaling pathway measured by Nrf2-dependant transcriptional activity - cell viability counter screen (AID 720653; active = well fitted curve in the direction sought with a large enough effect in the repeat runs; an effect the other way counts as inactive or inconclusive; also: % is scaled to controls: 0 for no effect and ±100 for the full control effect); details: ARE-bla HepG2 viability, CellTiter-Glo ATP luminescence, 16 h; stronger effect = lower value
How it was run: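 Cytotoxicity counter screen: intracellular ATP quantified by CellTiter-Glo luminescence in the same ARE-bla HepG2 plates, after 16 h compound exposure and a 2 h beta-lactamase substrate step.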

CC1=C(/C=C/C(C)=C/C=C/C(C)=C\C=O)C(C)(C)CCC1
active: Potency [3] 37.6 µM | Potency [8] 422 nM | Potency [11] 26.6 µM
inactive: outcome [1] | activity change % (negative = inhibition) [2] -14.6% | activation [4] 8.65% | activation [5] -1.57% | Potency [6] | Potency [7] | activation [9] 6.53% | max response [10] 1.33%

CCc1ccccc1
3.87%: max response [14]
inactive: outcome [13] | max response [15] 1.68% | Potency [16] | activation [5] -1.59% | Potency [17] | Potency [7] | activation [9] 3.73% | Potency [18] | outcome [19] | Potency [11] | max response [20] -7.67%
10.6%: max response [12]

c1ccc(Nc2ccccc2)cc1
inactive: outcome [13] | max response [15] -5.42% and 3.85% | Potency [16] | Potency [3] | activation [4] 1.33% and -1.7% | activation [5] 0.526% and -2.1% | Potency [6] | Potency [17] | Potency [7] | activation [9] 0.217% and 3.92% | max response [10] -3.04% and -2.25% | Potency [18] | outcome [19] | Potency [11] | max response [20] -1.43% and -3.7%
1.16% and -8.24%: max response [14]
-15.4% and 2.86%: max response [12]

Nc1nc(-c2ccccc2)cs1
7.15%: max response [14]
-6.18%: max response [12]
active: Potency [3] 37.6 µM | Potency [9] 35.5 µM
inactive: outcome [13] | max response [15] -5.77% | Potency [16] | activation [5] 0.279% | Potency [17] | Potency [7] | max response [10] 22.8% | Potency [11]

COC(=O)CS
-3.61%: max response [14]
inactive: outcome [13] | max response [15] 1.63% | Potency [16] | Potency [3] | activation [4] -2.8% | activation [5] -0.561% | Potency [6] | Potency [17] | Potency [7] | max response [10] -1.38% | Potency [18] | outcome [19] | Potency [11]
-8.12%: max response [12]

Nc1ccc(F)cc1F
inactive: outcome [13] | max response [15] 16.2% | Potency [16] | Potency [3] | activation [4] -3.46% | activation [5] -1.13% | Potency [6] | Potency [17] | Potency [7] | Potency [8] | activation [9] -1.74% | max response [10] 7.65% | Potency [18] | outcome [19] | Potency [11] | max response [20] -3.09%
-8.47%: max response [14]
-10.9%: max response [12]

O=C(O)CN(CC(=O)O)CC(=O)O
inactive: outcome [13] | max response [15] -2.38% and 4.38% | Potency [16] | Potency [3] | activation [4] -2.4% and 1.34% and -0.523% | Potency [7] | max response [10] 0.802% and -1.95% and -0.798% | outcome [19] | Potency [11] | max response [20] -26.1% and -5.78% and 9.03%
-6.97% and -9%: max response [14]
-7.34% and 8.5%: max response [12]

Nc1cccc([N+](=O)[O-])c1
-9.54%: max response [14]
-3.08%: max response [12]
inactive: outcome [13] | max response [15] 1.86% | activity change % (negative = inhibition) [2] -4.44% | Potency [16] | activation [4] -4.7% | Potency [6] | Potency [17] | Potency [7] | Potency [8] | activation [9] 0.683% | Potency [18] | outcome [19] | Potency [11] | max response [20] 11.8%

Cc1ccc(Cl)cc1
inactive: outcome [13] | max response [15] 8.67% | Potency [16] | Potency [3] | activation [4] -2.72% | Potency [7] | max response [10] -0.102% | outcome [19] | Potency [11] | max response [20] 4.9%
0.942%: max response [12]
-3.57%: max response [14]
